Reference: PubChem BioAssay

test: JC-1 mitochondrial signal, unstimulated myeloma cells – cell-based, JC-1 fluorescence, RPMI8226, 24 h, 100 nL compound, profiling panel (AID 1169); conditions: JC-1 mitochondrial potential fluorescence, higher = more signal; also: test concentration not given here

SMILES | z-score
COCCOC(=O)N1C(=O)[C@@]2(c3cc(C#CC4(O)CCCCCC4)ccc31)[C@H](C(=O)N1CCN(c3ncccn3)CC1)[C@H]1C(=O)O[C@H](c3ccccc3)[C@H](c3ccccc3)N1[C@@H]2c1ccc(OCCO)cc1 | -0.479
CS(=O)(=O)CCOC(=O)C1=CC(CCCO)=CC(c2cccs2)N(Cc2cccc(OC(F)(F)F)c2)C=C1C(=O)OCCS(C)(=O)=O (stereo unspecified) | -0.662
N#Cc1ccc(NN2C(C(O)c3cc(C(F)(F)F)cc(C(F)(F)F)c3)C=CC3C(=O)N(c4ccccc4)C(=O)C32)cc1 (stereo unspecified) | -0.754
COC(=O)C1(C)C=C2C(=C(c3ccccc3)C(=O)C2C)CN1 (stereo unspecified) | 0.2
COC(=O)CC=C[C@H](C)[C@@H](OCc1ccccc1Br)C(C)C | 0.00667
CC(=O)OC[C@H]1O[C@H](CCON=C[C@@H](C)[C@H](OCc2ccccc2)C(C)C)C=C[C@@H]1OC(C)=O | -0.0185
CC(CCN1CCCCc2nc(C)c(C)cc21)=NOC(C)CN1CCCCc2nc(C)c(C)cc21 (stereo unspecified) | 0.308
CCN1C(=O)[C@H]2[C@H]3[C@H](O)[C@H](O)CC(=NOCc4ccccc4)[C@@H]3CC[C@H]2C1=O | -0.0637
CC(=O)OC[C@H]1O[C@H](CCON=C(C)CCN2CCc3nc(-c4ccccc4)c(-c4ccccc4)cc3C2)C=C[C@@H]1OC(C)=O | 0.168
CN(C)CCCNC(=O)[C@@H]1c2ccccc2C(=O)N(Cc2cc(F)cc(C(F)(F)F)c2)[C@H]1c1ccc(CO)cc1 | 0.735
CC(CCC(=O)OC[C@H]1O[C@H](C#Cc2ccccc2)C=C[C@@H]1Oc1ccc(C)cc1)=NOC[C@@H](O)[C@H]1O[C@@H]2OC(C)(C)O[C@@H]2[C@H]1O | -0.0641
